Results filed as inconclusive are left out. Where a call stands in place of a potency, no number is given. Active and inactive are the calls of the source. The call rests on the fitted dose curve; in most records, active means well fitted curve in the direction sought with a large enough effect; inconclusive means small, poorly fitted or top-dose-only effect, or another doubt; inactive means no such curve, though single readings can be large or run the other way.
biological target: Nuclear receptor subfamily 1 group I member 3 (Homo sapiens) (UniProt Q14994); test: Primary qHTS for antagonist of constitutive androstane receptor (CAR) against the NCATS DSHEA and TCM libraries (AID 1794836); settings: CAR reporter cell assay, antagonist mode, luciferase; series mostly up to 40 µM
Source text: Assay Development and Screening Technology Laboratory (ADST)
National Center for Advancing Translational Sciences (NCATS), Rockville, MD
National Institute of Health (NIH), Bethesda, Maryland
Dietary Supplements and Natural Products have minor oversight of their safety and efficacy. We assembled a collection of Dietary Supplements and Natural Products (DSNP) as well as Traditional Chinese Medicinal (TCM) Plant extracts, which were screened against an in vitro panel of assays, including a liver cytochrome p450 enzyme panel, CAR/PXR signaling pathways, and P-gp transporter assays, to assess their activity. This pipeline facilitated the interrogation of Natural Product-Drug Interaction (NaPDI) through prominent metabolizing pathways. In addition, we compared the activity profiles of the DSNP/TCM substances with those of an approved drug collection. Many of the approved drugs have well-annotated mechanisms of action (MOA) while the MOAs for most of the DSNP and TCM samples remain unknown. Based on the premise that compounds with similar activity profiles tend to share similar targets or MOA, we clustered the library activity profiles to identify overlap with the NCATS Pharmaceutical Collection to predict the MOAs of the DSNP/TCM substances. Overall, we highlight four significant bioactivity profiles (measured by p-values) as examples of this prediction.
To this end, we profiled both collections for potential CAR and/or PXR activity, employing a previously published 1536-well qHTS assay.
PROTOCOL TABLE (as described by Inglese J, Shamu CE and Guy RK. 2007)
SEQUENCE No. (e.g., 1, 2, 3, etc.); […] (e.g., Cells, Incubation, Reagent, etc.); VALUE; DESCRIPTION.
1; Cells; 4 uL; 1536-well white Greiner assay plate.
2; Incubation; 5 hours; 37C, 95% humidity, 5% CO2.
3; Compounds; 23 nL; Kalypsis pin tool (Wako USA) equipped with 1536-well pin head to transfer to the assay plates.
4; Reagent; 1 uL; 48 uM CITCO (final concentration).
5; Incubation; 24 hours; 37C, 5% CO2.
6; Detection Reagent 1; 1 uL; CellTiter-Fluor (Promega).
7; Incubation; 1 hour; 37C, 5% CO2.
8; Detector 1; Fluorescence intensity; ViewLux plate reader (excitation 405 nm, emission 540 nm).
9; Detection Reagent 2; 4 uL; ONE-Glo Luciferase reagent (Promega).
10; Incubation; 30 min; room temperature.
11; Detector 2; Luminescence intensity; ViewLux.
NOTES (numbers refer to Sequence numbers above)
1. 4 uL of HepG2-CYP2B6-hCAR cells at 6.25 x 10^5 cells/mL (2,500 cells/well) were dispensed using a Multidrop Combi dispenser in tissue culture-treated 1536-well white assay plates (Greiner Bio-One) in the same culture media, without geneticin and blasticidin included.
2. Plates were incubated for 5 hours at 37C, 95% humidity, and 5% CO2 to allow for cell attachment.
3. Compounds (final concentrations of most substances ranged from 15.6 nM to 31.9 uM), positive control (for antagonist mode: PK11195 with a final concentration range 2.8 nM to 92 uM), and toxicity control tetraoctyl ammonium bromide (final concentration of 92 uM) were transferred (23 nL) via pintool (Wako Automation).
4. After compound transfer, plates were dispensed with 1 uL of the known hCAR agonist 6-(4-Chlorophenyl)imidazo[2,1-b][1,3]thiazole-5-carbaldehyde O-(3,4-dichlorobenzyl)oxime (CITCO, final concentration of 48 uM) in the antagonist mode using a BioRAPTR FRDTM.
6. 1 uL of CellTiter-Fluor (Promega, Madison, Wisconsin) was added using a BioRAPTR FRDTM.
8. Fluorescence intensity (Ex/Em = 405 nm/540 nm) is obtained using the ViewLux plate reader to determine cell viability.
9. 4 uL of ONE-Glo Luciferase reagent (Promega) was added to each well using the BioRAPTR FRDTM,
10. Luminescence intensity is read using the ViewLux detector.
Potency means the concentration at half of the fitted maximal effect.

Chain of Nuclear receptor subfamily 1 group I member 3 (Homo sapiens) (Q14994 whole entry, looked up): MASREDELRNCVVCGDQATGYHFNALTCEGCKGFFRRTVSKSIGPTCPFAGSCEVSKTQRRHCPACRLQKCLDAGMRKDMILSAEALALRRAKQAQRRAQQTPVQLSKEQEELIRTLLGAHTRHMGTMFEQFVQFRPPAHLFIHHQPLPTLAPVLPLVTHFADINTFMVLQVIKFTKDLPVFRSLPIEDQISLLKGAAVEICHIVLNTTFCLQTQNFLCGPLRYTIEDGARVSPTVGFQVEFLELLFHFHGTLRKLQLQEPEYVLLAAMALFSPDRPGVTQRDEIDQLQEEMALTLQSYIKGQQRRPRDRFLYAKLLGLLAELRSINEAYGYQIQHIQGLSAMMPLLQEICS

| Structure (SMILES) | Potency |
| --- | --- |
| Cc1cc2nc3c(=O)[nH]c(=O)nc-3n(CC(O)C(O)C(O)CO)c2cc1C (stereo not drawn) | inactive |
| Cc1ncc(C[n+]2csc(CCO)c2C)c(N)n1 | inactive |
| CC(=O)OC/C=C/c1ccccc1 | inactive |
| C[N+](C)(C)CCO | inactive |
| C=C/C(C)=C/C/C=C(\C)CCC=C(C)C | inactive |
| CC(=O)O[C@@H]1C[C@@H](C)[C@](O)(CCC2=CC(=O)OC2)[C@@]2(C)CCCC(C)(C)C12 (stereo partly drawn) | inactive |
| CCCCCCCCCCCCCC(=O)OCC(O)CO (stereo not drawn) | inactive |
| CCCCCCCCCCCC(=O)OCC(O)CO (stereo not drawn) | inactive |
| C=C(CO)C(=O)O[C@H]1CC(=C)[C@@H]2C[C@H](O)C(=C)[C@@H]2[C@H]2OC(=O)C(=C)[C@@H]21 | 22.4 µM (active) |
| O=c1cc(-c2ccc(O)cc2)oc2cc(O)cc(O)c12 | inactive |
| O=C(O)/C=C/c1ccc(O)c(O)c1 | inactive |
| O=c1cc(-c2ccc(O)c(O)c2)oc2cc(O)cc(O)c12 | inactive |
| O=c1c(-c2ccc(O)cc2)coc2cc(O[C@@H]3O[C@H](CO)[C@H](O)[C@H](O)[C@H]3O)ccc12 | inactive |
| C=C(C)[C@@H]1CC[C@]2(C(=O)O)CC[C@]3(C)[C@H](CC[C@@H]4[C@@]5(C)CC[C@H](O)C(C)(C)[C@@H]5CC[C@]43C)[C@@H]12 | inactive |
| CCCCCCCC(=O)O | inactive |
| COc1cc(O)c2c(c1)C(=O)c1cc(C)cc(O)c1C2=O | inactive |
| O=C(/C=C/c1ccc(O)c(O)c1)OC(Cc1ccc(O)c(O)c1)C(=O)O (stereo not drawn) | inactive |
| C[C@@]12C[C@@]3(O)O[C@@H](O1)[C@]1(COC(=O)c4ccccc4)[C@@H]3C[C@@]12O[C@@H]1O[C@H](CO)[C@@H](O)[C@H](O)[C@@H]1O | inactive |
| COc1ccc(C(C)=O)c(O)c1 | inactive |
| CC(=O)C1=C(O)C=C2Oc3c(C(C)=O)c(O)c(C)c(O)c3[C@]2(C)C1=O | inactive |
| CCCCCC(=O)CC | inactive |
| CCCCCCCCCC=O | inactive |
| CC(C)=CCC(O)/C(C)=C/CO[C@@H]1O[C@H](CO)[C@@H](O)[C@H](O)[C@H]1O (stereo partly drawn) | inactive |

Source: PubChem BioAssay (NCATS)
